KDM5B inh – inhibitors of human KDM5B histone demethylase; Q9UGL1; KDM5B demethylase, FDH-coupled NADH fluorescence (FDH is formaldehyde dehydrogenase); AID 1347165; Potency, µM (doses to about 57.7 µM), actives largely listed as inhibitors; 220,000 compounds, 2.6% hits; active means well fitted inhibition curve with a large enough effect; inconclusive means small, poorly fitted or top-dose-only effect; inactive means no such curve, though single readings can be large or run the other way; further: potency means the concentration at half of the fitted maximal effect; 0% is about no effect; nearly all actives have a fitted effect of over 70% in size
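Coupled FDH/NAD⁺ fluorescence readout. KDM5BΔAP 200 nM final; compound titration, 10 min RT preincubation; substrate mix 12.5 µM H3K4me3, 25 µM 2-OG, 50 µM Fe(II), 100 µM ascorbate, 0.25 mM NAD⁺, 0.25 U/mL FDH; ΔRFU over 30 min.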
IP6K1 inhibitor – inhibitors of human IP6K1; IP6K1 kinase, ADP-Glo luminescence, 2 h; hits give low values; Q92551; activity change, % (series mostly up to about 58 µM); 140,000 compounds, 0.81% hits; in the data active means activity change below about -25%; further: on the % scale 0 is the no-effect control and ±100 the full control effect
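ADP-Glo luminescence measures ADP made by human IP6K1 during a 2 h RT reaction with ATP/IP6 (mix at 1.3 mM/130 uM); top library doses 57.5 and 19.1 uM final.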
Starred values were filed as active, the others as inactive; i = inactive; ? = inconclusive; / = not tested or not shown. Most compounds without a hit are left out; they make up all but 2.7% or so of the library.

SMILES | KDM5B inh | IP6K1 inhibitor
COc1ccc(-c2cnc(C)o2)cc1S(=O)(=O)Nc1ccc(C)cc1 | i | /
CC(C)c1nc2c(c(-c3ccc(Cl)cc3)n1)CN(C(=O)c1ccccc1Cl)CC2 | / | -6.4
COc1ccc(OC)c(CNC(=O)c2ccc(-c3ccc(N4CCSCC4)nc3)cc2)c1 | i | -5.2
COc1ccc(C(=O)N2CCCN(c3nnc4ccccn34)CC2)cc1F | 25.1µM* | 6.3
COc1ccc(CN2C[C@H](O)C[C@H]2c2nc(-c3ccc(OC)cc3)no2)cc1 | i | 12.7
O=C(NCCC1=CCCCC1)c1cccnc1N1CC2CC(C1)[C@H]1CCCC(=O)N1C2 (stereo partly specified) | 28.2µM* | 13.9
Cn1c(C(=O)NC2CCN(Cc3ccccc3)CC2)cc2c1CCN(Cc1ccccc1)C2 | 20µM* | -7.8
CCOC(=O)N1CCN(Cc2nc3cc(NC(=O)c4ccc(OC)cc4)ccc3n2C(C)C)CC1 | i | -19.5
CCCNC(=O)C(=O)NC1CCC(C(C)(C)CC)CC1 (stereo unspecified) | i | /
Cc1ccc(CNCC2CCNCC2)s1 | i | /
Cc1cc(CNC(=O)c2cc(-c3cccnc3)cc3c2OCCN3C)no1 | ? | -24.2
COCCn1c(C)nnc1-c1cc(-c2ccnc(C)c2)ccn1 | i | -6.0
O=C(NCC(F)(F)F)c1cc(C2CC2)nc2onc(C3CCNC3)c12 (stereo unspecified) | 89.1µM* | 0.8
CN(C)CCNC(=O)C1(C)CN(Cc2ccccc2)Cc2ccc(Nc3ccccc3)nc21 (stereo unspecified) | i | 4.3
CCN(CC)c1cc(CCC(=O)NCc2ccccc2C)ccn1 | ? | 17.7
Cc1cccc(N2C(=O)CC(c3c[nH]c4ccccc34)C2=O)c1 (stereo unspecified) | i | /
COc1ccc(NC(=O)N2CCC(CCc3nc(C4CCOCC4)no3)CC2)cc1F | / | 6.7
CN(C)C(=O)c1ccc2c(c1)n(Cc1cccc(F)c1)c(=O)c1ccnn12 | 31.6µM* | -9.0
Cc1ccccc1N1CCN(C(=O)c2noc(-c3ccc[nH]c3=O)n2)CC1 | 28.2µM* | 6.1
Cc1c(-c2ccccc2)[nH]c2c(CNC(=O)Cn3ccc(=O)[nH]c3=O)cc(Cl)cc12 | 28.2µM* | -13.0
O=C(NCc1ccc(C(F)(F)F)cc1)C1CCCN(Cc2cccc(-c3ccsc3)c2)C1 (stereo unspecified) | / | 6.3
CCOC(=O)C1CCN(C(=O)c2ccc3nnc(-c4cccc(C(F)(F)F)c4)n3c2)CC1 | / | 6.7
Cn1ccc(NC(=O)C2(C)CN(Cc3ccccc3)Cc3ccc(N4CCOCC4)nc32)n1 (stereo unspecified) | 11.2µM* | 22.2
NC(=O)c1ccc2c(c1)C1(CCN(CC3CC3)C1)CN2Cc1ccccc1 (stereo unspecified) | 35.5µM* | 8.6
COc1ccc(CC(=O)NC(C)C(=O)N2CCN(c3ccccn3)CC2)cc1 (stereo unspecified) | 31.6µM* | 21.6
SMILES | KDM5B inh | IP6K1 inhibitor
Cc1cccc(N2CCN(C(=O)c3noc(-c4ccc5c(c4)OCO5)n3)CC2)c1 | ? | 3.3
CC1(C(=O)NCc2ccc(F)cc2)CCCc2cnc(Nc3cccnc3)nc21 (stereo unspecified) | i | -6.9
CC(=O)c1cccc(S(=O)(=O)Oc2ccc3c(C(F)(F)F)cc(=O)oc3c2)c1 | i | /
COc1ccc(Cl)cc1C(=O)N1CCc2c(nc3cc(-c4ccccc4)[nH]n3c2=O)C1 | ? | 14.5
Cc1ccc(-n2ncc(C(=O)NCc3cccs3)c2C2CCN(C(=O)OC(C)(C)C)CC2)cc1C | i | 21.9
Cc1ccc2c(C(=O)N3CCN(C(C)C)CC3)cc(NC(=O)C(C)C)cc2n1 | 25.1µM* | 2.5
CN(C)c1nc2c(c(=O)[nH]1)CCN(Cc1ccc(F)cc1F)CC2 | i | 13.7
COc1nccnc1NC1CCN(C(=O)COc2ccc(C)cc2)CC1 | 28.2µM* | 1.6
O=C(Nc1cccnc1)C1CCC1 | i | /
O=C(O)C1(c2ccc(Cl)cc2Cl)CCOCC1 | i | /
CC(=O)Nc1ccc(NS(=O)(=O)c2c(Cl)cccc2Cl)cc1 | i | /
COCCOc1ncccc1-c1noc([C@@H]2CCCN2Cc2ccc(OC)cc2)n1 | ? | 3.5
Nc1ccc(-c2cccc3c(=O)cc(N4CCOCC4)oc23)cc1 | / | 8.4
COc1ccc(CN2CC[C@H](c3nnc(-c4ccncc4)o3)C2)cc1 | i | 0.9
O=C(NC1CCCC1)c1cc2cn(C3CC3)cc2s1 | ? | 2.4
CC(NC(=O)Cc1c(F)cccc1Cl)C(=O)N1CCN(c2ccccn2)CC1 (stereo unspecified) | ? | -0.6
COc1cccc(CC(=O)NCC2Cn3cccc3CN2Cc2ccccc2)c1 (stereo unspecified) | / | -13.6
Cc1ncoc1C(=O)NCC1Cn2cccc2CN1Cc1ccccc1 (stereo unspecified) | 28.2µM* | -9.9
COc1ccc(Cl)cc1C(=O)NCc1nnc2ccc(-c3ccc(Cl)cc3)nn12 | i | 10.9
O=C1OCCN1CCNc1ccc(-c2nc(-c3ccccc3F)no2)cn1 | 28.2µM* | 9.8
Cn1c(N)c(C(=O)COC(=O)c2cc(-c3ccc(F)cc3)nc3ccccc23)c(=O)n(C)c1=O | i | /
CN1CCC2(C1)CN(Cc1ccccc1)c1ccc(C(=O)NCCOc3ccccc3)cc12 (stereo unspecified) | 28.2µM* | -0.5
Cc1ccn(CCC(=O)N[C@@H]2COCC[C@@H]2Oc2cccc(F)c2)n1 | i | 8.9
CC(=O)Nc1ccc2c(CN3CCCCC3)cc(=O)oc2c1 | i | /
COc1ccc(C(=O)NC2CCN(c3cc(-c4ccc(Cl)cc4)[nH]n3)C2)c(OC)c1 (stereo unspecified) | ? | 0.0
SMILES | KDM5B inh | IP6K1 inhibitor
O=C(CCn1nc(-c2ccccc2)c2ccccc2c1=O)Nc1cccc2ccccc12 | i | /
Cc1oc(C(O)c2ccccc2F)nc1C(=O)Nc1ccccc1C(N)=O (stereo unspecified) | 35.5µM* | 14.2
CN1CCN(c2cc(=O)c3ccnc(-c4cn[nH]c4)c3o2)CC1 | 28.2µM* | -13.9
CNCCN1C(=O)CC[C@H]2CN(C(=O)c3ccnc(NC)c3)CC[C@H]21 | 25.1µM* | 5.4
O=C(c1ccc2nnc(-c3ccc(Cl)cc3)n2c1)N1CCOCC1 | / | 7.5
c1coc(-c2nc3ccccn3c2Nc2ccc3c(c2)OCCO3)c1 | ? | -10.3
Cc1ccc([S+](=O)([O-])N2CCCC(C(=O)N3CCC(N4Cc5cccn5C4=O)CC3)C2)cc1 (stereo unspecified) | / | -5.7
CCOc1ccc(-c2cc3c(=O)n(CCNC(=O)c4cccc(N(C)C)c4)ccn3n2)cc1 | 31.6µM* | -9.5
COCCN1CCNc2cc(Nc3cccc(OC)c3)ncc2C1 | ? | -12.0
Cc1cn2nc(C(=O)NCc3ccc(F)cc3F)cc2c(N(C)Cc2ccccc2)n1 | i | 0.2
COc1ccccc1CNC(=O)c1cc2c(N(C)Cc3ccccc3)nc(C)cn2n1 | 14.1µM* | 13.7
CN1C[C@@H](NC(=O)c2ccccn2)C[C@H]1c1nc(-c2ccc3ccccc3c2)no1 | ? | -12.9
COCCCNc1ncnc2c1CN(C1CCCNC1)C(=O)CN2C (stereo unspecified) | ? | -6.3
CN(c1ccccc1)c1cc(=O)c2ccnc(-c3ccncc3)c2o1 | i | -23.1
CCC(=O)N1Cc2ccccc2CC2(CCCCN2CC)C1 (stereo unspecified) | 100µM* | -11.0
